Common to all, as to parameters: species or system human, MV4-11 + K-562 + COLO205 + SK-N-BE2 + OVCAR-8
For one experiment, the system named is MAPKAPK2. To be noted: read-out: apparent Kd; compound concentrations:100 nM and 1000 nM (sheet 'Samples'); n = 1.
For a further experiment, the system named is RIPK2. As to conditions: read-out: apparent Kd, n = 1.
A further experiment has as its system AXL. To be noted: read-out: apparent Kd, n = 1.
The next experiment has as its system CSK. As to conditions: read-out: apparent Kd, n = 1.
A further experiment concerns EPHA1. As to conditions: read-out: apparent Kd, n = 1.
For the next experiment, the system named is EPHB3. To be noted: read-out: apparent Kd, n = 1.
In another experiment the test system is LYN. As to conditions: read-out: apparent Kd, n = 1.
The next experiment relates to MTOR. As to conditions: read-out: apparent Kd, n = 1.
Another experiment deals with ULK1. As to conditions: read-out: apparent Kd, n = 1.
A further experiment relates to PIK3CG. As to conditions: read-out: apparent Kd, n = 1.
A further experiment deals with TGFBR2. As to conditions: read-out: apparent Kd, n = 1.
The next experiment relates to PKN2. As to conditions: read-out: apparent Kd, n = 1.
A further experiment relates to PRKG1. As to conditions: read-out: apparent Kd, n = 1.
The subject of the next experiment is PDGFRB. To be noted: read-out: apparent Kd, n = 1.
For a further experiment, the system named is CDC42BPG. To be noted: read-out: apparent Kd; compound concentrations: 100 nM and 1000 nM (sheet 'Samples'), CATDS: 3.2590652290340097E-2; n = 1.
The test system of the next experiment is ICK. As to conditions: read-out: apparent Kd, compound concentrations: 100 nM and 1000 nM (sheet 'Samples'), n = 1.
The next experiment has as its system ROCK1. To be noted: read-out: apparent Kd, compound concentrations: 100 nM and 1000 nM (sheet 'Samples'), n = 1.
The next experiment deals with CDC42BPA. As to conditions: read-out: apparent Kd; compound concentrations: 100 nM and 1000 nM (sheet 'Samples'), CATDS: 2.2465917361224799E-2; n = 1.
For a further experiment, the system named is CDK9. To be noted: read-out: apparent Kd; compound concentrations: 100 nM and 1000 nM (sheet 'Samples'), CATDS: 4.3233319898636102E-2; n = 1.
Setting [1] is: compound concentrations:100 nM and 1000 nM (sheet 'Samples').

Read-outs that look alike come from different tables or passages of the source.

This passage reports potency estimated from few doses results from article PMC11062922 (Nature Chemical Biology, 2023).

For the compound `Cl.ON=C1CCc2cc(-c3nc(C4CCNCC4)[nH]c3-c3ccncc3)ccc21` [SB-614067-R], the potency estimated from few doses is 874 nM with MAPKAPK2 and 320 nM in the experiment with RIPK2 (setting [1]).

Take `Clc1cc(Cl)cc(Nc2ccnc(Nc3cc(Cl)cc(Cl)c3)n2)c1` [GSK175726A]: the potency estimated from few doses was 1710 nM in the experiment on AXL (compound concentrations: 100 nM and 1000 nM (sheet 'Samples'), CATDS: 8.4752300032334103E-3); 462 nM in the experiment on CSK (compound concentrations: 100 nM and 1000 nM (sheet 'Samples'), CATDS: 1.17668577174877E-2); 280 nM with EPHA1 (compound concentrations: 100 nM and 1000 nM (sheet 'Samples'), CATDS: 1.41379738320296E-2); 1370 nM in the experiment with EPHB3 (compound concentrations: 100 nM and 1000 nM (sheet 'Samples'), CATDS: 8.8361902766531698E-3); 169 nM in the experiment with LYN (compound concentrations: 100 nM and 1000 nM (sheet 'Samples'), CATDS: 1.7701594212269099E-2); 172 nM in the experiment with MTOR (compound concentrations: 100 nM and 1000 nM (sheet 'Samples'), CATDS: 1.7554405068834999E-2). Further, the potency estimated from few doses with RIPK2 (compound concentrations: 100 nM and 1000 nM (sheet 'Samples'), CATDS: 1.18071418274956E-2) is 457 nM; with ULK1 (compound concentrations: 100 nM and 1000 nM (sheet 'Samples'), CATDS: 8.5136949732422407E-3) it was 1670 nM.

For `O=C1NC(=O)C(N2CCc3ccccc32)=C1c1ccccc1Cl` [SB-373598], the potency estimated from few doses was 775 nM in the experiment on AXL (setting [1]); 273 nM in the experiment with CSK (setting [1]); 207 nM in the experiment on EPHA1 (setting [1]); 549 nM with EPHB3 (setting [1]); 210 nM in the experiment with LYN (setting [1]); 461 nM with MTOR (setting [1]). For the same compound, the potency estimated from few doses in the experiment on PIK3CG (setting [1]) is 1110 nM; with RIPK2 (setting [1]) it was 273 nM; with ULK1 (setting [1]) it was 305 nM.

Turning to `Cc1ccc(Nc2ccnc(Nc3ccc4c(c3)CS(=O)(=O)C4)n2)cc1O.Cl` [GW579362A], the potency estimated from few doses in the experiment on RIPK2 (compound concentrations: 100 nM and 1000 nM (sheet 'Samples'), CATDS: 5.8804795040806997E-2) was 261 nM; in the experiment with TGFBR2 (compound concentrations: 100 nM and 1000 nM (sheet 'Samples'), CATDS: 0.33092190258733201), 13.2 nM.

Regarding `CCn1c(-c2nonc2N)nc2c(C#CC(C)(C)O)nc(OCCN)cc21.CCn1c(-c2nonc2N)nc2c(C#CC(C)(C)O)nc(OCCN)cc21.Cl.Cl` [GSK902056A], the potency estimated from few doses in the experiment with PKN2 (setting [1]) is 581 nM; in the experiment with PRKG1 (setting [1]), 1230 nM.

In the case of `Cc1ccc2c(-c3ccncc3)c(-c3ccc(F)cc3)nn2c1.Cl` [GW461484A], the potency estimated from few doses in the experiment with CSK (setting [1]) was 893 nM; in the experiment on EPHA1 (setting [1]), 643 nM; in the experiment on EPHB3 (setting [1]), 1960 nM; in the experiment with LYN (setting [1]), 1010 nM; in the experiment on MAPKAPK2, 573 nM; in the experiment with MTOR (setting [1]) it was 571 nM.

Regarding `Cc1cccc(Nc2nc(N[C@H]3CCNC3)ncc2C(N)=O)c1.Cl` [GSK2197149A], the potency estimated from few doses is 532 nM in the experiment on MTOR (setting [1]), 819 nM in the experiment with PIK3CG (setting [1]) and 1870 nM with TGFBR2 (setting [1]).

In the case of `NC(=O)c1cc(-c2ccccc2)cc2c(C3CCNCC3)c[nH]c12` [GSK301362A], the potency estimated from few doses in the experiment on PDGFRB (setting [1]) was 1630 nM.

With `Cl.Cl.NC(CNC(=O)c1cc(Br)c(-c2ccnc3[nH]ccc23)s1)c1ccccc1.NC(CNC(=O)c1cc(Br)c(-c2ccnc3[nH]ccc23)s1)c1ccccc1` (stereo not drawn) [GSK1322949A], the potency estimated from few doses in the experiment with CDC42BPG was 1010 nM; in the experiment with ICK (CATDS: 2.9774635875568601E-2), 1230 nM; in the experiment with PRKG1 (compound concentrations: 100 nM and 1000 nM (sheet 'Samples'), CATDS: 7.4482262143184694E-2), 247 nM; in the experiment on ROCK1 (CATDS: 9.3197598269089799E-2), 181 nM.

With `COc1cc(Nc2nccc(-c3cnn4ncccc34)n2)cc(OC)c1` [GW801372X], the potency estimated from few doses in the experiment with CDC42BPA is 786 nM; in the experiment on CDK9, 142 nM; in the experiment on ICK (CATDS: 7.2296176142385704E-2), 49.6 nM; with PDGFRB (compound concentrations: 100 nM and 1000 nM (sheet 'Samples'), CATDS: 1.5756503418678101E-2), 3520 nM.

With `O=C1N=C(NCc2cccs2)O/C1=C\c1ccc2ncccc2c1` [RO4624208-000], the potency estimated from few doses in the experiment with PIK3CG (compound concentrations: 100 nM and 1000 nM (sheet 'Samples'), CATDS: 5.5474832594148302E-2) was 936 nM.

Consider `c1ccc(-c2n[nH]cc2Nc2ccnc3ccccc23)nc1` [GW694077X], for which the potency estimated from few doses in the experiment with PKN2 (compound concentrations: 100 nM and 1000 nM (sheet 'Samples'), CATDS: 2.23851306081322E-2) is 2310 nM; in the experiment with ROCK1 (CATDS: 2.4219369604879502E-2), 1650 nM; in the experiment with TGFBR2 (compound concentrations: 100 nM and 1000 nM (sheet 'Samples'), CATDS: 2.8342721884761699E-2) it was 940 nM.
